Results from PubChem BioAssay (NCI).
About 83,000 compounds went through this panel and 20% of them were active in at least one assay; those are over-represented in the sample as a whole.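 Assay: single dose, 48 h. Readout: percent growth (0 = no net growth; negative = cell death). Active: <10.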 Activity calls are given as the source filed them.

test system: UO-31 renal; assay: NCI-60 one-dose screen, 48 h (100 = growth as untreated, 0 = no growth, -100 = all killed); conditions: 10 µM unless noted
Experimental: Growth inhibition of the UO-31 human tumor cell line is measured as a screen for anti-cancer activity. Cells are grown in 96 well plates and exposed to the test compound for 48 hours. Compounds are tested at a single concentration, which is 10^-5 M for most compounds. The reported endpoint is percent growth (GI% or GIPRCNT), where numbers from 0 - 100% represent growth inhibition, and numbers from -100% - 0 represent cell death. For example, a value of 40 represents 60% growth inhibition. A value of 0 means no net growth occurred over the course of the experiment. A value of -40 indicates 40% of cells at the beginning of the experiment died by the end of the experiment. A value of -100 means all cells are dead at the end of the experiment.
NCI-60 Human Tumor Cell Lines Screen was performed using the standard one-dose NCI protocol, which is described in more detail at https://dtp.cancer.gov/discovery_development/nci-60/default.htm.
Compounds with GIPRCNT values below 10 were considered active. Activity score was based on GIPRCNT using the following formula: […]
Score is 0 for GIPRCNT values of 100 or above, 50 for GIPRCNT values of 0, and 100 for GIPRCNT values of -100.

SMILES	growth
COc1cc2ncnc(Oc3ccc(NC(=O)Nc4ccc(CN5CCOCC5)c(C(F)(F)F)c4)c4ccccc34)c2cc1OC	-11.9% (active)
CC(=O)c1cc2c(c(O)c1C)C(=O)C(=O)c1c(O)cccc1-2	-97.3% (active)
Fc1cccc(F)c1C#Cc1ccc2cccnc2c1	53.5% (inactive)
CCOc1ccc(-n2c(-c3cc(OC)c(OC)c(OC)c3)nnc2-c2ccc(OC)cc2N)cc1	57.4% (inactive)
COc1ccc(Cn2cc(COc3ccc4c5ccnc(C)c5n(CCCc5ccccc5)c4c3)nn2)cc1	70.5% (inactive)
CS(=O)(=O)OCC(COS(C)(=O)=O)C(c1ccccc1)c1ccccc1	91.2% (inactive)
Cc1ccc(-c2cc(-c3nnc(SCC(=O)c4ccccc4)o3)c3ccccc3n2)cc1	74.6% (inactive)
Cc1cccc[n+]1CCC[n+]1ccccc1C	99% (inactive)
COc1ccc(/C(Cl)=N/N=C(\Cl)c2cc(OC)c(OC)c(OC)c2)cc1OC(C)=O	65.5% (inactive)
O=S(=O)(Nc1cccc2cc(OS(=O)(=O)c3ccccc3)ccc12)c1ccccc1	59.7% (inactive)
CC(CCC(=O)O)[C@H]1CCC2C3C(=O)C[C@@H]4CC(=O)CC[C@]4(C)C3CC(=O)[C@@]21C (stereo not given in full)	83.8% (inactive)
COc1ccccc1S(=O)(=O)Nc1ccc2c3c(cc(-c4cnn(C5CC5)c4)nc13)C(=O)N2C	34.9% (inactive)
OC(COc1ccccc1Cl)CN1CCN(c2ccc(Cl)cc2)CC1 (stereo not given)	81.7% (inactive)
C=CCn1c(SCC(=O)Nc2ccc(/C(C)=N\O)cc2)nnc1-c1cc(-c2ccc(OC)cc2)nc2ccccc12	14.7% (inactive)
O=C(Nc1cccc(-n2ccc3c(NC(=O)c4ccccc4)ncnc32)c1)Nc1ccc(Cl)c(C(F)(F)F)c1	43.5% (inactive)
O=C(NCCNc1nccc(-c2c(-c3cccc(O)c3)nc3sccn23)n1)c1cccc(C(F)(F)F)c1	73.4% (inactive)
CC1(C)CC(=O)C2=C(C1)OC1=C(C(=O)CC(C)(C)C1)C2c1ccc(OCc2cn(-c3ccc(F)cc3F)nn2)cc1	89.6% (inactive)
CN(C)CCS(=O)(=O)Nc1cc(-c2ccc3ncnc(Nc4ccc(F)c(Cl)c4)c3c2)cnc1Cl	-61.2% (active)
COc1cc(CN(c2ccc(Cl)cc2)C2OC(=O)c3ccccc32)cc(OC)c1OC (stereo not given)	72.4% (inactive)
CN1C(=O)C2(NN=C(c3cccc4ccccc34)S2)c2ccccc21 (stereo not given)	18.5% (inactive)

SMILES	growth
Cc1[nH]c2ccc(F)cc2c1CCNC(=O)C1CCN(C(=O)c2ccc(-c3ccccc3)cc2)CC1	36.5% (inactive)
CCCC(=O)Oc1ccc(/C(=C(\C)c2ccc(Cl)cc2)c2ccc(OCCN(CC)CC)cc2)cc1	-65% (active)
COC(OC)C1(c2ccccc2)NC(=O)NC1=O (stereo not given)	101% (inactive)
C=C1C(=O)O[C@H]2[C@H]1CC/C(COC(=O)c1ccc3ccccc3c1)=C\CC[C@@]1(C)O[C@@H]21	-98.9% (active)
Oc1ccc(Cl)cc1Sc1cc(Cl)ccc1O	74.6% (inactive)
COc1cc(NS(=O)(=O)c2ccc(N)cc2)ncn1	86.2% (inactive)
CN1CCN(CC(=O)N(C)c2ccc(N=C(c3ccccc3)c3c(O)[nH]c4ccc(C#N)cc34)cc2)CC1	23.9% (inactive)
Fc1ccc(/C=N/n2c(-c3cc(Cl)cc(Cl)c3Cl)nn(CNc3ccc(Cl)nn3)c2=S)cc1	89.4% (inactive)
Cc1ccn2cc(Cc3cc(=O)oc4c3ccc3ccccc34)c(=O)nc2c1	80.2% (inactive)
CC(C)C(=O)Nc1nc2c(s1)CCCc1ccn(S(=O)(=O)c3ccccc3)c1-2	77.1% (inactive)
O=C(Nc1ccc(-n2ccc3c(NC(=O)c4ccccc4)nccc32)cc1)c1cccc(C(F)(F)F)c1	23.7% (inactive)
O=C(O)c1cc2ccccc2cc1Nc1ccccc1	82.5% (inactive)
CCC1S/C(=N\N=C(/C)c2cc3ccccc3o2)N(c2ccccc2)C1=O (stereo not given)	75.9% (inactive)
COc1ccc(/C(=C/c2cc(OC)c(OC)c(OC)c2)[N+](=O)[O-])cc1	-69.1% (active)
COc1ccc2c(c1)OC(N)=C(C#N)C2c1ccc(F)c(F)c1 (stereo not given)	52.8% (inactive)
O=C(NCCNc1nccc(-c2c(-c3cccc(O)c3)nc3sccn23)n1)Nc1cc(C(F)(F)F)cc(C(F)(F)F)c1	73.1% (inactive)
COCCNC(C(=O)c1ccccc1)c1ccccc1 (stereo not given)	97.7% (inactive)
CCC1S/C(=N\N=C(/C)c2cccs2)N(c2ccccc2)C1=O (stereo not given)	110% (inactive)
CN(C)C(=O)Nc1nc2cc(Cl)c(Cl)cc2[nH]1	20.4% (inactive)
CCN1CCN(Cc2ccc(NC(=O)Nc3cccc(-n4ccc5c(NC(=O)c6ccccc6)nccc54)c3)cc2C(F)(F)F)CC1	72.3% (inactive)
